Only some compounds are listed: those with a hit (about 4.2% of all), similar ones and a draw of the others.
ALOX15 inhib = qHTS Assay for Inhibitors of 15-hLO (15-human lipoxygenase). Polyunsaturated fatty acid lipoxygenase ALOX15 (Homo sapiens), P16050. purified 15hLO-1, xylenol orange hydroperoxide absorbance. Potency, µM (titrated, usually from 57.1 µM), usual class: inhibitors. hit rate 1.4% among 74,000; also: nearly all actives have a fitted effect of over 55% in size
Target sequence (P16050 whole entry, looked up): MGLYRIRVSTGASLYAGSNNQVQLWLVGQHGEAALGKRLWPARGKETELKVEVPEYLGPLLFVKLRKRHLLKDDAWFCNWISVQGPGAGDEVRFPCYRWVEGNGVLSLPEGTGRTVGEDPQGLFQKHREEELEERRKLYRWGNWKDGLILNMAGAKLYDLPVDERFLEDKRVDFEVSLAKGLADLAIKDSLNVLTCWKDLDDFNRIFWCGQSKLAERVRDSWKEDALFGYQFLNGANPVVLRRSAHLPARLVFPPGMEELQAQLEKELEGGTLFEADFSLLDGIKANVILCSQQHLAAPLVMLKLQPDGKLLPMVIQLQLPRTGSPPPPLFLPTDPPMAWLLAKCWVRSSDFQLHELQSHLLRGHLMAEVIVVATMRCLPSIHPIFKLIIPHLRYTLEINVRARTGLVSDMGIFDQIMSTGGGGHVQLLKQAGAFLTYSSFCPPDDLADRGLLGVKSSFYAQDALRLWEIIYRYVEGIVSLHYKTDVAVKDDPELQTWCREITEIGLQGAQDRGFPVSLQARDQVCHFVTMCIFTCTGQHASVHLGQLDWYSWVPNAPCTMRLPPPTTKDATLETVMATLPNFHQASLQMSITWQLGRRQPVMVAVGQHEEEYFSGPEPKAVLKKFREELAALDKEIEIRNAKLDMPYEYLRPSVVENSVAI
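Readout: Fe(III)-xylenol orange absorbance, 573-to-405 nm ratio as reaction progress. Enzyme 40 nM purified human 15hLO-1, substrate 50 uM arachidonic acid, 6 min RT after 15 min compound preincubation; Hepes pH 7.5 buffer with Triton X-100.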
Hsp90 Hop PPI = qHTS Assay for Disrupters of an Hsp90 Co-Chaperone Interaction. AID 595, 2007. Hsp90 C-terminal peptide / TPR2A (Hop) interaction, human. AlphaScreen TPR2A-His6 binding biotin-Hsp90 C-terminal peptide. hit rate 0.44% among 71,000. Potency, µM (series often up to 57 µM); active = well fitted curve in either direction with a large enough effect; inconclusive = small, poorly fitted or top-dose-only effect, or another doubt
ERK AVP block = qHTS Assay for Inhibitors of the ERK Signaling Pathway using a Homogeneous Screening Assay. hit rate 0.99% among 72,000. AID 995, 2007. Potency, µM (top dose mostly 57.5 µM), hits mostly inhibitors. HEK293-V1b, vasopressin-stimulated pERK AlphaScreen; also: nearly all actives have a fitted effect of over 55% in size
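V1b-HEK293 cells; cpd 30 min 37C; 25 nM vasopressin 5 min; lyse 10 min; AlphaScreen beads 5 hr RT. Normalized to DMSO basal and 25 nM vasopressin; AC50 by Hill fit.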
Tau filament bind = qHTS Assay for Tau Filament Binding; Microtubule-associated protein tau (Homo sapiens), P10636; recombinant tau filaments, thioflavin S fluorescence, 15 h; filaments grown with octadecylsulfate alongside compound; Potency, µM (top dose mostly 57.1 µM); hit rate 2% among 71,000; AID 596, 2007;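 also: actives lower thioflavin S fluorescence by blocking filaments or displacing dye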
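His-tagged recombinant human tau (exons 2, 3, 10; 1 uM final) fibrillized with 30 uM sodium octadecylsulfate, 15 h at 37 C, in pH 7.4 HEPES buffer with 10 uM thioflavine S and 5 mM DTT. Reduced ThS fluorescence (450/510 nm) marks activity.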
TsaE inh = qHTS Assay for Inhibitors of YjeE; tRNA threonylcarbamoyladenosine biosynthesis protein TsaE (Escherichia coli (strain …; purified YjeE enzyme, qHTS inhibition assay; Potency, µM; hit rate 0.05% among 71,000; AID 605, 2007
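Purified YjeE (10 uM) with BODIPY Texas Red-labeled ADP probe (2 uM); compounds pin-transferred, 15 min at room temperature. Binding inhibition read as decreased fluorescence polarization; ADP titration as control.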
DNA Pol III inh = qHTS Assay for Inhibitors of DNA Polymerase III Holoenzyme System; reconstituted DNA polymerase III holoenzyme replication, biochemical; Potency, µM (top dose mostly 57.1 µM); hit rate 0.25% among 71,000; AID 603, 2007
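Reconstituted *E. coli* holoenzyme (0.35 nM Pol III, 1 nM beta, 154 nM SSB, 2 nM primase) was preincubated with compound for 15 min at RT. Synthesis on 1.4 nM ssM13Gori ran 35 min, then was stopped with PicoGreen/EDTA and read as dsDNA fluorescence.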
Numbers stand for hits; . = inactive; ? = inconclusive; / = no result given; ! = a repeat was not active; [ ] = dose if it differs, or a comment. Unless noted, calls follow the shape of the dose curve; as a rule, active = well fitted curve in the direction sought with a large enough effect; inconclusive = small, poorly fitted or top-dose-only effect, or another doubt; inactive = no such curve, though single readings can be large; an effect the other way counts as inactive or inconclusive.

SMILES	ALOX15 inhib	Hsp90 Hop PPI	ERK AVP block	Tau filament bind	TsaE inh	DNA Pol III inh
CSC1=C(C#N)C2(CCCC2)C(C#N)=C(N)N1	?	?	?	.	.	.
Cc1cc2cc(CNC(=O)c3cc4ccccc4o3)ccc2n1C	?	?	.	16µM	.	.
CCN(CC)S(=O)(=O)c1ccc(-c2nnc(SCC(=O)Nc3ccc4c(c3)OCO4)o2)cc1	.	.	.	.	.	.
COc1ccc2[nH]c(=O)c(CN(C(=O)c3ccccn3)c3ccccc3)cc2c1	.	.	.	.	.	.
Cc1cccc(NC(=O)C2CCN(S(=O)(=O)c3cccc4cccnc34)CC2)n1	.	.	10µM	.	.	.
CCC1(CC)NC(=O)N(CC(=O)Nc2sc3c(c2C(N)=O)CCC3)C1=O	?	.	.	.	.	20µM
CCC1=C(OC(=O)N(CC)CC)N2C(=O)OC(=NCC3CC3)[C@]2(C)[C@H]2C1=CC[C@H]1C(=O)N(C)C(=O)[C@H]12	/	/	.	/	/	/
O=C(Nc1ccccc1)Nc1ccccn1	.	.	.	.	.	.
O=C1c2c(O)ccc(O)c2C(=O)c2c(NCCNCCO)ccc(NCCNCCO)c21	.	16µM!	13µM!	4µM	79µM!	1µM
N#Cc1cccc(-c2cc(NCc3cccnc3)ncn2)c1	.	.	.	.	.	.
COc1cc(CNc2ccc(C)c(C)c2)cc(OC)c1OC	10µM	.	40µM	?	.	.
CN1CCN(c2nc3ccccc3nc2C(C#N)C(=O)OC2CCCCC2)CC1 (stereo not drawn)	.	.	.	0.631µM	.	.
COc1cccc(N2C(=O)CC(Nc3ccc(N4CCOCC4)cc3)C2=O)c1 (stereo not drawn)	13µM	/	/	/	/	/
N#Cc1cccc(-c2nc(Nc3ccncc3)c3ccccc3n2)c1	.	.	.	.	.	.
CC(C)=CCC/C(C)=C/CO	7.9µM!	.[11 µM]	.[11.5 µM]	.[11.4 µM]	.	.[11.4 µM]
Cc1cccc(NC(=O)CC2SC(=NC3CCCCC3)NC2=O)c1 (stereo not drawn)	.	.	.	.	.	.
C=CCOc1ccc(/C(O)=C2\C(=O)C(=O)N(CCOC)C2c2cccnc2)cc1 (stereo not drawn)	.	.	.	.	.	.
N#Cc1cccc(-c2cc(NCc3ccccc3)ncn2)c1	.	.	20µM	.	.	.
O=C(c1ccco1)N1CCN(C(=O)C2(S(=O)(=O)c3ccc(Cl)cc3)CC2)CC1	.	.	.	.	.	.
CN1C(=O)CSc2ccc(NC(=O)N3CCOCC3)cc21	?	.	?	?	.	.
CCOC(=O)c1[nH]c(C)c(C(=O)NCCc2ccc(OC)cc2)c1C	.	.	.	.	.	.
CCSC1=N/C(=C\c2ccc(C(=O)O)cc2)C(=O)S1	.	.	.	.	.	.
COc1cc(-c2nnc(-c3ccco3)o2)ccc1OCc1ccccc1	.	.	.	.	.	.
CC1=C(C(=O)N2CCOCC2)C(c2ccsc2)C2=C(CCCC2=O)N1 (stereo not drawn)	.	.	.	.	.	.
COC(=O)Cc1c(C)c2cc(Cl)c(OC(=O)c3ccco3)cc2oc1=O	.	.	13µM	.	.	.
SMILES	ALOX15 inhib	Hsp90 Hop PPI	ERK AVP block	Tau filament bind	TsaE inh	DNA Pol III inh
Clc1ccc(-c2nnc3sc(-c4ccccn4)nn23)cc1	.	.	.	.	.	.
CCOC(=O)N1CCC(=C2c3ccc(Cl)cc3CCc3cccnc32)CC1	?	.	20µM	?	.	.
c1ccc(-c2n[nH]nc2-c2ccccc2)cc1	?	.	.	.	.	.
CCc1nc2sc3ccccc3c(=O)c2c(=O)n1Cc1ccco1	.	.	.	16µM	.	.
Cc1[nH]c2ccccc2c1Cc1nnc(SCC(=O)NCc2ccco2)o1	13µM	.	?	.	.	.
Cc1noc(C)c1-c1cncnc1-n1ccnc1	.	.	.	.	.	.
CC(=O)N1CCN(S(=O)(=O)c2ccc(C)cc2)C1C(C)C (stereo not drawn)	.	.	.	.	.	.
CC1(C)CC2C1CCC1(C)OC2(C)CCC1O (stereo not drawn)	.	/	.	/	/	/
COC(=O)c1cccc(NC(=O)Cn2cnc3c2c(=O)n(C)c(=O)n3C)c1	.	.	.	.	.	.
CC(=O)n1cc(C2C(=O)CC(C)(C)CC2=O)c2ccccc21	.	.	.	.	.	.
CCc1ccc2oc(-c3cccc(NC(=O)c4cccnc4)c3)nc2c1	.	.	25µM	.	.	.
On1onc2c3cc(-c4ccccc4)nc3ccc21	.	.	25.1µM	12.6µM	.	.
O=C(Nc1ccc2c(c1)nc1n2CCN(C2CCCCC2)C1)c1ccco1	.	.	.	25µM	.	.
COc1ccc(NC(=O)c2ccc(-c3ccc(-c4noc(C)n4)cc3C)cc2)cc1N1CCN(C)CC1	.	?	13µM!	.	.	.
c1ccc(-c2ccc(N3CCCC4(CCNCC4)C3)cc2)cc1	.	?	?	3.2µM	.	.
CSc1nc(N)c2ncn([C@@H]3O[C@@H](COP(=O)(O)OP(=O)(O)OP(=O)(O)O)[C@@H](O)[C@H]3O)c2n1	.	.	.	.	.	.
Cc1cccc(CNc2cc(-c3ccccc3C)ncn2)c1	?	.	10µM	.	.	.
COc1ccc(N2CCN(C(c3cccs3)C(C)NS(=O)(=O)c3ccccc3)CC2)cc1 (stereo not drawn)	.	?	.	16µM	.	.
CCN1CCCC1CNC(=O)COc1cc(=O)n(C)c2ccccc12 (stereo not drawn)	.	.	.	.	.	.
O=C(Oc1cc2oc(=O)c3c(c2cc1Cl)CCCC3)c1ccco1	.	.	.	.	.	.
N#C/C(=C1\CCCN1)c1ccc2ccccc2n1	.	.	16µM	.	.	.
C=CCNC(=O)c1sc(=S)n(-c2ccc(C(=O)OCC)cc2)c1N	?	.	.	.	.	.
C=CCOc1ccccc1/C=c1\sc2nc(=O)c(C)nn2c1=O	.	.	.	25µM	.	.
O=S(=O)(Nc1ccc(N2CCOCC2)cc1)c1cccs1	.	.	.	16µM	.	.
CNCCCC12CCC(c3ccccc31)c1ccccc12	?	.	.	16µM!	.	.
C=CCOC(=O)C(C#N)c1nc2ccccc2nc1N1CCN(Cc2ccccc2)CC1 (stereo not drawn)	.	.	?	1.58µM	.	.
